Results reported in PubChem BioAssay.
The source made the active and inactive calls. Unless noted, the rule behind the calls is not given here.

How the values were obtained:
[1] = resazurin metabolic signal in HepG2 cells – cell-based, resazurin fluorescence, 24 h, PK04 Diversity Set, profiling panel (AID 1172); conditions: HepG2 viability, higher = more signal
[2] = budding yeast growth changes without added modifier – OD600, strain BY4716, 24 h, basal condition, primary screen (AID 1173); conditions: S. cerevisiae BY4716 growth, OD600, 24 h; higher = more signal, called active from +8 up or from −8 down
[3] = viability profiling in MM1S myeloma cells – cell-based, resazurin fluorescence, basal, 24 h, PK04 Diversity Set, profiling panel (AID 1174); conditions: higher = more signal, called active from +8 up or from −8 down;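 note: MM1S multiple myeloma cell line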
[4] = molecular target: Dihydroorotate dehydrogenase (quinone), mitochondrial (Plasmodium falciparum (isolate 3D7)) (UniProt Q08210); experiment: inhibition of P. falciparum DHODH – biochemical, C-terminal His tag, absorbance 600 nm, primary screen (AID 1175); conditions: PfDHODH enzyme, DCIP absorbance 600 nm; higher = more signal, called active from +8 up or from −8 down;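 note: recombinant parasite enzyme with a five histidine tag at its C terminus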
[5] = inhibition of PAO1 biofilm formation – strain PAO1, LB-PBS medium, absorbance 600 nm, primary screen (AID 1176); conditions: P. aeruginosa PAO1 growth/biofilm, A600, 12 h; higher = more signal
[6] = growth modulation of vineyard yeast isolate – strain RM11-1a, OD600, basal, 24 h, primary screen (AID 1177);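 note: cultures grown under basal conditions with no added stressor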; conditions: S. cerevisiae RM11-1a growth, OD600, 24 h; higher = more signal, called active from +8 up or from −8 down
[7] = growth of efflux-deficient E. coli DRC39 – strain DRC39, OD650, 24 h, E. coli filamentation inducers, primary screen (AID 1178);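 note: growth measured as culture turbidity by optical density at 650 nm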; conditions: E. coli DRC39 acrAB, higher = more signal, called active from +8 up or from −8 down
[8] = growth of efflux-deficient E. coli DRC39 – strain DRC39, OD650, 48 h, E. coli filamentation inducers, primary screen (AID 1179);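 note: screen aims at cell division blockers that make cells filament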; conditions: E. coli DRC39 delta-acrAB growth, higher = more signal, called active from +8 up or from −8 down
[9] = viability profiling in RPMI8226 myeloma cells – cell-based, resazurin fluorescence, basal, 24 h, PK04 Diversity Set, profiling panel (AID 1180); conditions: higher = more signal;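 note: RPMI8826 multiple myeloma cell line at 5000 cells per well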
[10] = molecular target: E3 ubiquitin-protein ligase XIAP (Homo sapiens) (UniProt P98170); experiment: small molecules binding XIAP protein – biophysical, small-molecule microarray, fluorescence 635 nm, primary screen (AID 1181); conditions: higher = more signal;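 note: score merges 667 nm emission and signal to noise over triplicate slides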
[11] = system: XIP peptide (Xip251-270) binding; experiment: XIP fragment 251-270 binding compounds – biochemical, small-molecule microarray, fluorescence 635/667 nm, 0.1 µg/mL protein, primary screen (AID 1182); conditions: fluorescent protein binding, 635 nm, higher = more signal, called active from +8 up or from −8 down
[12] = system: XIP peptide (Xip251-270); experiment: compounds binding XIP fragment 251-270 – biochemical, small-molecule microarray, fluorescence 635/667 nm, 0.5 µg/mL protein, primary screen (AID 1183); conditions: fluorescence 635 nm, higher = more signal
[13] = blood-stage malaria parasite viability loss – strain 3D7, DAPI fluorescence, 100 nL, primary screen (AID 1184);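 note: parasites grown inside human red blood cells in medium with human serum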; conditions: P. falciparum 3D7 growth, 3 d, higher = more signal
[14] = molecular target: Homeobox protein Hox-A13 (Mus musculus) (UniProt Q62424); experiment: disruptors of Hoxa13 oligonucleotide interaction – biochemical, fluorescence polarization, labeled oligonucleotide, primary screen (AID 1185); conditions: Hoxa13:DNA binding, 15 min, higher = more signal, called active from +8 up or from −8 down
[15] = blockers of DNA damage checkpoint Chk1 activation – imaging, HeLa, hydroxyurea, phospho-Chk1 antibody, percent positive cells, primary screen (AID 1186); conditions: hydroxyurea-induced phospho-Chk1 immunofluorescence imaging, higher = more signal
[16] = blockers of DNA damage checkpoint Chk1 activation – imaging, HeLa, hydroxyurea, phospho-Chk1 nuclear intensity, primary screen (AID 1187); conditions: hydroxyurea-induced phospho-Chk1 immunofluorescence imaging, higher = more signal

Chain of Dihydroorotate dehydrogenase (quinone), mitochondrial (Plasmodium falciparum (isolate 3D7)) (Q08210 whole entry, looked up): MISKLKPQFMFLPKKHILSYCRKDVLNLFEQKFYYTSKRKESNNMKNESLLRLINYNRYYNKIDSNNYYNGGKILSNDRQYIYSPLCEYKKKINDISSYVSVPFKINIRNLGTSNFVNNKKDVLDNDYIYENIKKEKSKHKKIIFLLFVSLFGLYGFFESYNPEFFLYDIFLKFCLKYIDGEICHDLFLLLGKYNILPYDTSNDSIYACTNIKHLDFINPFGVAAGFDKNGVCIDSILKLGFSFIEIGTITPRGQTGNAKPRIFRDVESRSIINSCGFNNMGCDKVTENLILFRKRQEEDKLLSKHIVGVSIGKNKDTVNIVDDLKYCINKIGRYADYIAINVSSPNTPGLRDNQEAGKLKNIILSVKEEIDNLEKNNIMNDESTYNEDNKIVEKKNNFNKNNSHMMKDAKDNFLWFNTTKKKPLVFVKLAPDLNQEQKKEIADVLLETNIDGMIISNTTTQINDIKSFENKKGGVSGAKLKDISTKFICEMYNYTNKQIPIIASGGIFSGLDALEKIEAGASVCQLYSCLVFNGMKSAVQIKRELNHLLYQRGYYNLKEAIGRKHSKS
Chain of E3 ubiquitin-protein ligase XIAP (Homo sapiens) (P98170 whole entry, looked up, the tested form may be a part): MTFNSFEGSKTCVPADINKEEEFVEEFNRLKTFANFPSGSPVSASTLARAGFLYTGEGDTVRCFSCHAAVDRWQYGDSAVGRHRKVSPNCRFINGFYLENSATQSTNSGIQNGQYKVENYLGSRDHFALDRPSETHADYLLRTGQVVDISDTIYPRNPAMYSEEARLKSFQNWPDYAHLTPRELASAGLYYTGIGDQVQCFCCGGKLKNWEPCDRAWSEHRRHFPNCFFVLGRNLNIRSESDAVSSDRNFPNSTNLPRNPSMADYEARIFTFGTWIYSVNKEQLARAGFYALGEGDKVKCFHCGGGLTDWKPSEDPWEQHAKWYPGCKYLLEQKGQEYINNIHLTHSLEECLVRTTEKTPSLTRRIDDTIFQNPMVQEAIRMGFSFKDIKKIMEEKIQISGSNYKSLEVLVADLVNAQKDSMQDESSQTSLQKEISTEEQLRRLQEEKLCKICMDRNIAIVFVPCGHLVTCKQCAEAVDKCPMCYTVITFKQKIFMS
Chain of Homeobox protein Hox-A13 (Mus musculus) (Q62424 whole entry, looked up): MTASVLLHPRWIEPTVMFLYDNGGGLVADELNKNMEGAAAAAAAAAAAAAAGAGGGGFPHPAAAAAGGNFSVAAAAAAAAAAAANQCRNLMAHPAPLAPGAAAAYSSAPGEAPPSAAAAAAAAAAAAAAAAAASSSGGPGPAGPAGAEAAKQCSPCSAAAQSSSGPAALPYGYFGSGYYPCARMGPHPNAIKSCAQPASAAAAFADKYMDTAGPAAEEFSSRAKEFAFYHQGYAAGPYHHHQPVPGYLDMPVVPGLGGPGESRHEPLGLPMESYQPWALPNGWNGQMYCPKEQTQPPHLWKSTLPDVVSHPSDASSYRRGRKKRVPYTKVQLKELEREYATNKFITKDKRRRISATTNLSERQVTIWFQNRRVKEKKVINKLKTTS

SMILES | z-score [1] | z-score [2] | z-score [3] | composite z-score [4] | z-score [5] | z-score [6] | z-score [7] | z-score [8] | z-score [9] | composite z-score [10] | composite z-score [11] | composite z-score [12] | z-score [13] | z-score [14] | z-score [15] | z-score [16]
O=C(c1ccccc1)N1Cc2ccccc2[C@@H]2OC(c3ccc(OCCCO)cc3)=N[C@]2(Cc2ccccc2)C1=O | -0.448 | -0.485 (inactive) | -1.79 (inactive) | 0.369 (inactive) | 2.05 (inactive) | 0.843 (inactive) | -0.273 (inactive) | -0.749 (inactive) | -2.49 | -0.102 | 1.67 (inactive) | 0.576 | -2.2 | 1.01 (inactive) | 0.103 (inactive) | -0.3 (inactive)
C=CC[C@]1(C(=O)N2CCCCC2)N=C(c2ccc(OCCCO)cc2)O[C@H]1c1ccccc1 | 1.77 | -2.06 (inactive) | 0.91 (inactive) | -0.309 (inactive) | -0.481 (inactive) | 0.646 (inactive) | 0.825 (inactive) | -0.189 (inactive) | 1.93 | -0.0563 | 0.754 (inactive) | 0.807 | -2.03 | -5.69 (inactive) | -0.0473 (inactive) | 0.452 (inactive)
NCCCCCNC(=O)[C@@H]1C[C@@H]2C(=O)NCC(=O)N2[C@@H]1c1ccc(O)cc1 | 0.0154 | -0.54 (inactive) | 0.236 (inactive) | -1.28 (inactive) | 0.227 (inactive) | 0.225 (inactive) | 0.121 (inactive) | 0.654 (inactive) | -0.9 | 0.348 | 0.715 (inactive) | 0.416 | 0.112 | -1.06 (inactive) | -0.44 (inactive) | -0.316 (inactive)
O=C1[C@H]2C=C(Br)[C@H](C[C@@H]2OCCCCO)[C@@]12CO2 | -0.312 | -0.172 (inactive) | -0.718 (inactive) | 0.228 (inactive) | 0.13 (inactive) | 0.614 (inactive) | -0.649 (inactive) | -0.808 (inactive) | -0.133 | -0.0749 | 0.091 (inactive) | 0.141 | -0.234 | -1.71 (inactive) | -0.0513 (inactive) | -0.265 (inactive)
C=C(COC)/C(=C/C[C@@H](OC(C)=O)c1ccc(CO)o1)c1cnc2ccccc2c1 | -0.956 | -0.677 (inactive) | 0.915 (inactive) | -8.64 (active) | 0.579 (inactive) | 0.704 (inactive) | 0.685 (inactive) | -0.0551 (inactive) | 0.47 | 0.0225 | 1.12 (inactive) | 0.797 | -1.35 | -4.13 (inactive) | -0.154 (inactive) | -0.323 (inactive)
O=C1O[C@@H](c2ccccc2)[C@@H](c2ccccc2)N2[C@@H](c3ccccc3OCCO)[C@]3(C(=O)Nc4ccc(C#CC5=CCCCC5)cc43)[C@@H](C(=O)Nc3nc4ccccc4s3)[C@H]12 | 0.482 | 1.26 (inactive) | -0.785 (inactive) | -1.7 (inactive) | 2.84 (inactive) | 1.34 (inactive) | -0.583 (inactive) | -1.05 (inactive) | -1.2 | -0.234 | 0.705 (inactive) | 0.824 | -2.09 | -12.1 (active) | -0.183 (inactive) | -0.161 (inactive)
O=C1NC(=O)C2C1C=CC(C(O)c1ccccc1)N2Nc1ccc(Cl)cc1Cl (stereo not drawn) | -2.45 | -17.3 (active) | -1.62 (inactive) | -0.782 (inactive) | 1.43 (inactive) | -15.4 (active) | 0.047 (inactive) | -0.224 (inactive) | -1.55 | 0.54 | -0.0839 (inactive) | 0.812 | 0.416 | -5.54 (inactive) | -0.346 (inactive) | -0.621 (inactive)
C=CCOC(=O)[C@H]1[C@@H]2C(=O)O[C@@H](c3ccccc3)[C@@H](c3ccccc3)N2[C@@H](c2ccc(OCCOC(=O)[C@H]3C[C@H]4C(=O)N5CCC[C@H]5C(=O)N4[C@H]3c3ccc(O)cc3)cc2)[C@]12C(=O)Nc1ccccc12 | 0.697 | 1.66 (inactive) | 0.744 (inactive) | -0.391 (inactive) | 3.67 (inactive) | 1.84 (inactive) | -0.0749 (inactive) | -0.13 (inactive) | 0.435 | 0.201 | 0.0734 (inactive) | 0.803 | -1.62 | 1.42 (inactive) | -0.398 (inactive) | 0.207 (inactive)
COCCOC(=O)N1C(=O)[C@@]2(c3cc(C#CC4=CCCCC4)ccc31)[C@H](c1ccc(O)cc1)N1[C@H](c3ccccc3)[C@H](c3ccccc3)OC(=O)[C@H]1[C@@H]2C(N)=O | -0.74 | -0.167 (inactive) | -1.85 (inactive) | -1.06 (inactive) | 0.318 (inactive) | 0.654 (inactive) | 0.066 (inactive) | 0.552 (inactive) | -2.95 | 0.0435 | 0.181 (inactive) | 0.751 | -0.0117 | -1.22 (inactive) | 0.0809 (inactive) | 0.185 (inactive)
COc1ccc([Si](C)(C)[C@H]2[C@H](CC(=O)N3Cc4ccccc4C[C@H]3CO)O[C@@]3(C(=O)N(Cc4ccc(N5CCC5=O)cc4)c4ccccc43)[C@@H]2C)cc1 | 0.194 | -0.535 (inactive) | -1.56 (inactive) | -3.08 (inactive) | 0.201 (inactive) | 1.83 (inactive) | -0.0476 (inactive) | -0.421 (inactive) | -1.26 | 0.216 | 0.0316 (inactive) | 0.817 | -1.95 | -3.83 (inactive) | -0.176 (inactive) | -0.0862 (inactive)
CCCC[C@@H]1C[C@H]1[C@@H](NC(=O)c1ccco1)c1ccc(Cl)cc1 | -0.653 | 1.44 (inactive) | 0.134 (inactive) | -0.284 (inactive) | 0.343 (inactive) | 0.657 (inactive) | -0.181 (inactive) | 0.16 (inactive) | -0.0142 | -0.124 | 0.593 (inactive) | -0.111 | -0.727 | -3.18 (inactive) | -0.522 (inactive) | -0.995 (inactive)
COC(=O)[C@@]1(Cc2ccc(F)cc2)[C@H]2c3cc(C(=O)N(C)C)n(CC4CC4)c3C[C@H]2CN1C(=O)c1ccccc1 | -0.881 | 1.78 (inactive) | -1.37 (inactive) | -0.0778 (inactive) | 0.206 (inactive) | 0.479 (inactive) | -0.868 (inactive) | -0.398 (inactive) | -2.09 | 0.454 | 0.308 (inactive) | 0.524 | -1.33 | -2.84 (inactive) | -1.45 (inactive) | -1.76 (inactive)
O=C1C[C@]2(c3ccc([N+](=O)[O-])cc3)C(=O)N(CCN3CCOCC3)c3cc(CO)ccc3[C@H]2N1C1CCCCC1 | -0.592 | -0.0979 (inactive) | -0.399 (inactive) | -7.11 (inactive) | 0.0993 (inactive) | -0.974 (inactive) | 1.06 (inactive) | 1.66 (inactive) | 0.186 | -0.16 | 1.2 (inactive) | 0.314 | 0.476 | -2.02 (inactive) | -0.533 (inactive) | -0.355 (inactive)
CCOC(=O)C[C@H]1[C@H](OC(=O)c2cc3ccccc3oc2=O)[C@@H](NC(=O)Cc2ccc(OC)cc2)c2cc(OCCCO)ccc2N1C(=O)c1ccccc1 | -1.1 | -2.06 (inactive) | -0.218 (inactive) | -2.42 (inactive) | -0.329 (inactive) | 0.0296 (inactive) | -0.682 (inactive) | -0.784 (inactive) | -1.22 | 0.0997 | 0.48 (inactive) | 0.853 | -1.9 | -2.46 (inactive) | 0.907 (inactive) | 0.546 (inactive)
[N-]=[N+]=Nc1ccccc1[C@H]1OC(c2ccc(OCCCO)cc2)=N[C@@]1(Cc1ccccc1)C(=O)O | 0.615 | -0.967 (inactive) | -0.149 (inactive) | 1.12 (inactive) | 0.631 (inactive) | 0.222 (inactive) | 0.451 (inactive) | 0.534 (inactive) | -0.434 | 0.0735 | 0.387 (inactive) | 0.686 | -1.23 | -5.18 (inactive) | -0.48 (inactive) | -0.822 (inactive)
C=C(CCCC)C(=O)CC[C@@H](OC(=O)c1cccnc1)c1ccc(CO)o1 | 0.154 | -0.594 (inactive) | -0.16 (inactive) | -1.05 (inactive) | 0.555 (inactive) | 0.0671 (inactive) | 0.186 (inactive) | -0.0608 (inactive) | 0.0739 | 0.0256 | 0.67 (inactive) | 0.561 | -0.46 | -4.35 (inactive) | 0.575 (inactive) | -0.023 (inactive)
O=C1OCCC/C=C\[C@H]2OC34C=CCN(Cn5nnc6ccccc65)C(=O)[C@H]3N(CCCCCCO)C(=O)[C@@H]4C12 (stereo partly drawn) | 1.14 | -1.45 (inactive) | 0.651 (inactive) | -0.332 (inactive) | 1.07 (inactive) | -1.16 (inactive) | 1.09 (inactive) | 1.18 (inactive) | 0.598 | -0.203 | -0.0221 (inactive) | -0.0976 | -0.395 | -4.38 (inactive) | -0.471 (inactive) | 0.832 (inactive)
O=C1OCC=C[C@H]2OC34C=CCN(CCN5CCOCC5)C(=O)[C@H]3N(CCCO)C(=O)[C@@H]4[C@@H]12 (stereo partly drawn) | -0.31 | -0.187 (inactive) | -1.4 (inactive) | -0.283 (inactive) | -0.385 (inactive) | 0.451 (inactive) | -0.514 (inactive) | -1.15 (inactive) | -0.0279 | 0.0222 | -0.0676 (inactive) | -0.0046 | -1.83 | -4.01 (inactive) | 0.2 (inactive) | 0.099 (inactive)
